From PubChem
M1 PAM parental = nonselective calcium activators in parental CHO-K1 cells, primary screen, counter-screen for M1 PAM project, cell-based, Fluo-8 calcium fluorescence, full deck, 1536-well; ATP EC20; 0% at ATP EC20, 100% at ATP max; hit rate 0.02% among 360,000; activation, % at 3 µM;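 active = activation above the run cutoff, the mean activation of all test compounds plus 3 SD, cut at about 40% in these data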;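 also: peak over basal fluorescence ratio in a 140 s read after ATP addition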
CHO-K1 Ca ag = counter-screen for M1 agonists: effect in parental CHO-K1 cells | Fluo-8 calcium fluorescence; scaled to maximal ATP response, vehicle zero | activation, % at 3 µM | hit rate 0.48% among 360,000 | AID 602248, 2012; in the data active = activation above about 15%;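 also: untransfected CHO-K1 host cells lacking M1 receptor as counterscreen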
CHO-K1 Ca antag = counter-screen for M1 antagonists: effect in parental CHO-K1 cells | ATP-induced calcium, Fluo-8 fluorescence | inhibition, % at 3 µM | hit rate 0.6% among 360,000 | AID 602250;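 active = inhibition above a per-plate cutoff, the plate's mean sample inhibition plus 3 SD, cut at about 24% in these data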
M1 ag = human M1 muscarinic receptor agonists, primary screen, Fluo-8 calcium fluorescence, CHO-K1 cells, HTS. Muscarinic acetylcholine receptor M1 (Homo sapiens), P11229. activation, % at 3 µM. CHO-K1 hM1, agonist mode; 0% DMSO, 100% acetylcholine EC100. hit rate 0.33% among 360,000;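 active = activation above the run's mean compound activation plus 3 SD, cut at about 16% in these data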;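 also: peak over basal fluorescence ratio within a 140 s kinetic read after compound addition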
Target sequence (P11229 whole entry, looked up): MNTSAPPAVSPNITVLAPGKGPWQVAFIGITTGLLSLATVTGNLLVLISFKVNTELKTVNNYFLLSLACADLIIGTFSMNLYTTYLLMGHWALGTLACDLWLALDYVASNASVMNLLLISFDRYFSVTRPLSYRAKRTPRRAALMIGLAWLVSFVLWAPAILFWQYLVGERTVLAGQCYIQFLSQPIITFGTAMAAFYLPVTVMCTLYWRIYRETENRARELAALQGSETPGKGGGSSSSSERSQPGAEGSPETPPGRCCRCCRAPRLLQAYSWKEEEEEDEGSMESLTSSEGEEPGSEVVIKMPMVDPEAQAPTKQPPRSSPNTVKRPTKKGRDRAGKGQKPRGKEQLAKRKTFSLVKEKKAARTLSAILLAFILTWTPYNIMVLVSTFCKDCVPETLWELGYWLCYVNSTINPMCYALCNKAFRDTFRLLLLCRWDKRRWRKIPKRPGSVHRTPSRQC
CHRM1 antagonist = human M1 muscarinic receptor antagonists, primary screen, CHO-K1 cells, Fluo-8 calcium fluorescence, 1536-well. hit rate 1.3% among 360,000. CHO-K1 hM1, ACh EC80 antagonist. Muscarinic acetylcholine receptor M1 (Homo sapiens), P11229. inhibition, % at 3 µM. AID 588852, 2011;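 active = percent inhibition above its own plate's cutoff, namely the mean of that plate's compound wells plus 3 SD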;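 also: peak over basal fluorescence ratio during 140 s after agonist addition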
CHRM1 PAM = human M1 muscarinic receptor positive allosteric modulators, primary screen, CHO-K1 cells, Fluo-8 calcium fluorescence, 1536-well; Muscarinic acetylcholine receptor M1 (Homo sapiens), P11229; CHO-K1 hM1, ACh EC20; 0% = ACh EC20, 100% = maximal ACh; activation, % at 3 µM; hit rate 0.088% among 360,000; AID 588819, 2011; in the data active = activation above about 19%, passing the limit was not always enough
Of the large screens only hits and unclear results are named; the others gave an inactive call. Shown are actives, neighbours in structure and some others; about 2.4% of the full set was active somewhere.

Cn1c(CC(=O)NN)c(Sc2ccccc2)c2ccccc21	none
O=C(Nc1ccc(F)c(Cl)c1)Nc1csc2ccccc12	CHO-K1 Ca antag 27.6
CCN1/C(=c2/s/c(=C3/C(=O)N(c4ccccc4)N=C3C)n(CC)c2=O)C=Cc2ccccc21	none
COc1cccc(CNC(=O)N2CCN(c3ccccc3)CC2)c1	none
CN(C1=NS(=O)(=O)N=C(N(C)c2ccccc2)O1)c1ccccc1	none
COCCNC(=O)Cn1cc(/C=N/NC(=O)c2ccc(Oc3ccc(O)cc3)cc2)c2ccccc21	none
CCN(CC)CCNC(=O)C1(c2ccccc2)CCCCC1	CHRM1 antagonist 40
CCC(Oc1ccccc1)C(=O)Nc1ccc(S(=O)(=O)Nc2ncccn2)cc1 (centres undefined)	none
CC(C)Cn1c(N)c(C(=O)COC(=O)CCc2nc3ccccc3s2)c(=O)n(C)c1=O	CHO-K1 Ca ag 15.2
COc1ccc([C@@H]2[C@@H]3C(=O)N(C(C)(C)C)C(=O)[C@@H]3[C@]3(Cc4ccc(Cl)cc4)C(=O)N(c4cccc(F)c4)C(=O)N23)cc1	none
Cc1cc(C)cc(NS(=O)(=O)c2cc(Br)cnc2N)c1	none
COc1ccccc1OCC(=O)Nc1ncc(C)s1	none
Cc1c(/C=C/C(=O)c2ccccc2)cnn1C	CHO-K1 Ca ag 16
COc1ccc(Cn2c(=O)[nH]c3cc(C(=O)NCCc4ccc(S(N)(=O)=O)cc4)ccc3c2=O)cc1	none
CCn1c(C)c(C(C)=O)c(N2CCCC2)nc1=S	CHRM1 antagonist 40
COc1cc(C(C)=O)ccc1OCC(=O)Nc1ccc(C)c(S(=O)(=O)N2CCCCCC2)c1	CHO-K1 Ca ag 16, CHRM1 antagonist 37
CCOC(=O)CN(C(=O)CNC(=O)c1ccco1)C(C(=O)NC1CCCCC1)c1cccs1 (centres undefined)	none
O=c1ccc(Cl)nn1-c1ccccc1	none
NC1=NC2(CCCCC2)n2c(nc3ccccc32)N1	none
O=C(N/N=C/c1cc([N+](=O)[O-])c(N2CCOCC2)cc1N1CCOCC1)c1cccnc1	CHO-K1 Ca ag 21
CC12CCC(=O)C=C1CCC1C2C(O)CC2(C)C(c3csc(N)n3)CCC12 (centres undefined)	CHRM1 antagonist 42
O=C(Nc1cccc([N+](=O)[O-])c1)c1cc2ccccc2cc1O	CHO-K1 Ca ag 16
Cc1ccc(SCCC(=O)Nc2cccc(N(C)S(C)(=O)=O)c2)cc1	CHO-K1 Ca ag 25, CHO-K1 Ca antag 42
CCn1cc(C(=O)NCCCN2CCC(C)CC2)c(=O)c2cc(S(=O)(=O)N(C)C3CCCCC3)ccc21	CHRM1 antagonist 38
O=C(Nc1nnc(C2CC2)s1)c1cc([N+](=O)[O-])ccc1N1CCCCC1	none
COc1cc(NC(=O)c2cc(S(=O)(=O)N3CCCCC3)c[nH]2)cc(OC)c1	none
[N-]=[N+]=NCC/C=C\C1NS(=O)(=O)OCC1O (centres undefined)	none
CCNc1nc2c(c(=O)n(C)c(=O)n2C)n1Cc1ccc(Cl)cc1	CHRM1 antagonist 29
O=C(NC1CCCC1)c1cc(COc2ccc3ncccc3c2)on1	CHRM1 antagonist 31
CCc1nc2ccc(C(=O)Nc3cccc(OCC(=O)N(C)C)c3)cn2c1N(C)C(=O)c1ccncc1	none
Cc1ccc(NC(=O)C2CCN(S(=O)(=O)c3ccc(N4CCCC4=O)cc3)CC2)cc1Cl	CHO-K1 Ca ag 15.6, CHO-K1 Ca antag 31.6, CHRM1 antagonist 47.2
O=C(NCCCN1CCOCC1)c1ccc(Sc2cccc(Cl)c2)c([N+](=O)[O-])c1	CHRM1 antagonist 83
CC(C)CCNC(=S)Nc1ccc([N+](=O)[O-])cc1	CHO-K1 Ca antag 29
CN1CCC(Oc2ccc(Sc3ccccc3)cc2)CC1	none
O=C(Nc1ccc2c(c1)OCO2)Nc1ccc(F)cc1F	none
Cc1ccc(N(CC(O)CN2CCCCC2)S(=O)(=O)c2ccccc2)cc1 (centres undefined)	none
COc1ccc(C(=O)/C=C/c2ccccc2)c(OC)c1	none
CCOC(=O)Cc1nnc(NC(=O)CSc2ccc(C)cc2)s1	M1 ag 18.5
CCOC(=O)C1=C(C)NC2=C(C(=O)CCC2)C1c1ccc(N(C)C)cc1 (centres undefined)	CHRM1 antagonist 45
CSc1nc2c(c(=O)[nH]1)C(c1ccc(Br)cc1)CC(=O)N2 (centres undefined)	CHO-K1 Ca ag 16
O=C(NCc1ccc(Cl)cc1)C1CCN(S(=O)(=O)c2ccc(N3CCCC3=O)cc2)CC1	CHRM1 antagonist 33
COc1ccc(OCC(=O)Nc2ccc3c(c2)nc(CCN2CCCCC2)n3C)cc1	none
CN1CCC(Oc2ccccc2Sc2ccc(C(F)(F)F)cc2)CC1	CHRM1 antagonist 64
COc1cccc(OC)c1C(=O)NCCOc1cc(C)cc(C)c1	CHO-K1 Ca ag 15
COc1ccc(NCc2ccc([N+](=O)[O-])s2)c(OC)c1	none
CN(Cc1ccccc1)S(=O)(=O)c1ccc(Cl)c(C(=O)O)c1	none
CC(OC(=O)/C(C#N)=C/c1ccc(N(C)C)cc1)C(=O)N(C)c1ccccc1 (centres undefined)	CHO-K1 Ca ag 15.5
CC(C)N(C(=S)NCc1ccccc1)C(C)C	CHO-K1 Ca antag 26
Nc1nonc1-n1nnc(C(=O)N/N=C/c2ccoc2)c1-c1ccccc1	M1 ag 16
COc1ccc(N=Nc2nc3ccc(Br)cc3n2C)cc1	CHO-K1 Ca ag 18, M1 ag 17
CC(c1ccccc1)C(NC(=O)OCC1c2ccccc2-c2ccccc21)C(=O)O (centres undefined)	none
Cc1ccc(S(=O)(=O)N2CCCCC2)cc1NC(=O)c1ccccn1	none
COc1cccc(CC(=O)N[C@@H](CCSC)c2nc3ccccc3[nH]2)c1	none
COc1ccc(NS(=O)(=O)c2ccc(-c3coc(C)n3)cc2)cc1OC	CHO-K1 Ca ag 20, CHO-K1 Ca antag 50, CHRM1 antagonist 63
Cc1ccc([C@@H]2C[C@H]3[C@@H](CN2S(=O)(=O)c2ccc(C)cc2)C(=O)C[C@@H](c2ccc(Cl)cc2)N3S(=O)(=O)c2ccc(C)cc2)cc1	none
O=C(NC1CCCCC1)N1CCN(c2ccc(Cl)cc2)CC1	none
O=C(NCc1ccncc1)C(=O)NCc1ccncc1	none
CC(=O)N(C)c1ccc(NC(=O)Nc2ccccc2C)cc1	none
